PubChem BioAssay

Test: modulation of C. elegans fzo-1 (AID 1259413);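 also: fzo-1 mutant C. elegans worms in liquid wells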
Details: C. elegans fzo-1 modulator screen, mean read-out; stronger effect = higher value; call rule not given here

Mean signal, inactive:
CC12CCC(=O)C=C1CC[C@@H]1[C@@H]2[C@@H](O)CC2(C)[C@@H](C(=O)CO)CC[C@@H]12 (stereo not given in full) 250
CC(=O)O[C@]1(C(C)=O)CC[C@H]2[C@@H]3C=C(C)C4=CC(=O)CCC4(C)[C@H]3CCC21C (stereo not given in full) 261
CO[C@H]1C=CO[C@@]2(C)Oc3c(C)c(O)c4c(O)c(c(/C=N/N5CCN(C6CCCC6)CC5)c(O)c4c3C2=O)NC(=O)/C(C)=C\C=C[C@H](C)[C@H](O)[C@@H](C)[C@@H](O)[C@@H](C)[C@H](OC(C)=O)[C@@H]1C 288
C[C@@H]1C[C@H]2[C@@H]3C[C@H](F)C4=CC(=O)C(Cl)=CC4(C)[C@@]3(F)[C@@H](O)CC2(C)[C@@]1(O)C(=O)CO (stereo not given in full) 273
C/C=C1/[C@H]2C=C(C)C[C@]1(N)c1ccc(=O)[nH]c1C2 229
CC#C[C@]1(O)CC[C@H]2[C@@H]3CCC4=CC(=O)CCC4=C3[C@@H](c3ccc(N(C)C)cc3)CC21C (stereo not given in full) 225
C#C[C@]1(O)CC[C@H]2[C@@H]3[C@H](C)CC4=C(CCC(=O)C4)[C@H]3CCC21C (stereo not given in full) 249
CC(=O)O[C@H]1C[C@@H]2CC[C@@H]3[C@H](CCC4(C)[C@H]3C[C@H]([N+]3(C)CCCCC3)[C@@H]4OC(C)=O)C2(C)C[C@@H]1N1CCCCC1 (stereo not given in full) 285
C#C[C@]1(O)CC[C@H]2[C@@H]3CCc4cc(O)ccc4[C@H]3CCC21C (stereo not given in full) 242
CC12CC[C@@H]3c4ccc(OS(=O)(=O)O)cc4CC[C@H]3[C@@H]1CCC2=O (stereo not given in full) 260
CCC(=O)O[C@]1(C(=O)SCF)[C@H](C)C[C@H]2[C@@H]3C[C@H](F)C4=CC(=O)C=CC4(C)[C@@]3(F)[C@@H](O)CC21C (stereo not given in full) 245
C=CC[C@@H]1/C=C(\C)C[C@H](C)C[C@H](OC)[C@H]2OC(O)(C(=O)C(=O)N3CCCC[C@H]3C(=O)O[C@H](/C(C)=C/[C@@H]3CC[C@@H](O)[C@H](OC)C3)[C@H](C)[C@@H](O)CC1=O)[C@H](C)C[C@@H]2OC 274
C=CC1=C(C(=O)O)N2C(=O)[C@@H](NC(=O)/C(=N/OCC(=O)O)c3csc(N)n3)[C@H]2SC1 257
CC(=O)OC1C([N+]2(C)CCCCC2)C[C@H]2C3CC[C@H]4C[C@H](OC(C)=O)C([N+]5(C)CCCCC5)CC4(C)[C@H]3CCC12C (stereo not given in full) 283
COc1cc(CNC(=O)CCCC/C=C\C(C)C)ccc1O 250
CO[C@H]1C=CO[C@@]2(C)Oc3c(C)c(O)c4c(O)c(c5c(nc6cc(C)ccn65)c4c3C2=O)NC(=O)/C(C)=C\C=C[C@H](C)[C@H](O)[C@@H](C)[C@@H](O)[C@@H](C)[C@H](OC(C)=O)[C@@H]1C 289
CC(C)(C)NC(=O)[C@H]1CC[C@H]2[C@@H]3CC[C@H]4NC(=O)C=CC4(C)[C@H]3CCC12C (stereo not given in full) 247
C[C@@H]1C[C@H]2[C@@H]3CCC4=CC(=O)C=CC4(C)[C@@]3(F)[C@@H](O)CC2(C)[C@H]1C(=O)CO (stereo not given in full) 245
N[C@@H](C(=O)N[C@@H]1C(=O)N2C(C(=O)O)=C(CSC3CNNN3)CS[C@H]12)c1ccc(O)cc1 (stereo not given in full) (tested in a mixture with another compound) 239
CC12CC[C@@H]3c4ccc(O)cc4CC[C@H]3[C@@H]1CC[C@@H]2O (stereo not given in full) 233
CCOC(=O)O[C@]1(C(=O)OCCl)CC[C@H]2[C@@H]3CCC4=CC(=O)C=CC4(C)[C@H]3[C@@H](O)CC21C (stereo not given in full) 256
CC(=O)[C@H]1CC[C@H]2[C@@H]3CCC4=CC(=O)CCC4(C)[C@H]3CCC12C (stereo not given in full) 279
O=C1N[C@H](C(=O)O)CS1 242
CC12C=CC(=O)C=C1CC[C@@H]1[C@@H]2[C@@H](O)CC2(C)[C@H]1CC[C@]2(O)C(=O)COC(=O)CCC(=O)O (stereo not given in full) 283
CC[C@H]1OC(=O)[C@H](C)C(=O)[C@H](C)[C@@H](O[C@@H]2O[C@H](C)C[C@H](N(C)C)[C@H]2O)[C@](C)(OC)C[C@@H](C)C(=O)[C@H](C)[C@@H]2N(CCCCn3cnc(-c4cccnc4)c3)C(=O)OC21C (stereo not given in full) 205
C#C[C@]1(O)CC[C@H]2[C@@H]3CCC4=CC(=O)CC[C@@H]4[C@H]3CCC21CC (stereo not given in full) 225
C#C[C@]1(O)CC[C@H]2[C@@H]3CCc4cc(OC)ccc4[C@H]3CCC21C (stereo not given in full) 241
C=C1/C(=C\C=C2/CCCC3(C)[C@@H]([C@H](C)/C=C/[C@@H](O)C4CC4)CC[C@@H]23)C[C@@H](O)C[C@@H]1O (stereo not given in full) 277
C=C1/C(=C\C=C2/CCCC3(C)[C@@H]([C@H](C)CCCC(C)(C)O)CC[C@@H]23)C[C@@H](O)C[C@@H]1O (stereo not given in full) 260
CC(=O)OC12CO[C@@H]1C[C@H](O)[C@@]1(C)C(=O)[C@H](O)C3=C(C)[C@@H](OC(=O)[C@H](O)[C@@H](NC(=O)OC(C)(C)C)c4ccccc4)CC(O)([C@@H](OC(=O)c4ccccc4)[C@H]21)C3(C)C (stereo not given in full) 256
